# Measurements from the supplement of paper PMC9262897, “Low-cost anti-mycobacterial drug discovery using engineered E. coli” (Nature Communications, 2022).
# Counter-ions that a name gives are not always drawn. ± gives the standard deviation of the averaged measurements.
# What was measured:
# Assay in all cases: growth (OD600 after 10 h); higher = more growth (less inhibition)
# [1] = tested on: E. coli TESEC Alr+ wild-type control; conditions: compound 0.1 mM; raw OD600 reference: median of DMSO wells 0.241, cell-free background 0.041
# Procedure: (§1)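 TESEC Mtb Alr E. coli, or the Alr+ wild-type control, in 384-well plates with Prestwick library compounds at 0.1 mM and 1% DMSO, across arabinose induction levels of 1E3 to 1E7 nM. Growth is read as OD600 after 10 h at 37 °C in triplicate biological replicates.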
# E. coli TESEC Mtb Alr [2] = conditions: compound 0.1 mM
# Procedure: as §1
# E. coli TESEC Mtb Asd = conditions: compound 0.1 mM
# Procedure: (§2)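 TESEC E. coli strains in which the native enzyme is deleted and replaced by arabinose-inducible Mtb Asd, DapB, CysH or TrpD, each grown in its selective medium. Strains were screened against the Prestwick library at 0.1 mM and 1% DMSO in 384-well format at low and high arabinose induction. Growth is read as OD600 after 10 h in triplicate.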
# E. coli TESEC Mtb DapB = conditions: compound 0.1 mM
# Procedure: as §2
# [3] = tested on: E. coli TESEC Alr+ wild-type control; conditions: compound 0.1 mM; raw OD600 reference: median of DMSO wells 0.49, cell-free background 0.052
# Procedure: (§3)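 TESEC Mtb Alr E. coli (ΔaraC ΔtolC ΔentC Δalr ΔdadX, arabinose-inducible Mtb Alr) or the Alr+ wild-type control strain, grown in defined M9-fructose medium without D-alanine in 96-well plates with Prestwick library compounds at 0.1 mM and 1% DMSO. Low Alr induction is 0.1 µM arabinose and high induction is 10 mM arabinose.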
# E. coli TESEC Mtb Alr [4] = conditions: compound 0.1 mM; remark: listed apart in the source
# Procedure: as §3
# [5] = arabinose 1000 nM, raw OD600 reference: median of DMSO wells 0.294, cell-free background 0.041
# [6] = arabinose 10000 nM, raw OD600 reference: median of DMSO wells 0.264, cell-free background 0.041
# [7] = arabinose 100000 nM, raw OD600 reference: median of DMSO wells 0.201, cell-free background 0.041
# [8] = arabinose 1000000 nM, raw OD600 reference: median of DMSO wells 0.193, cell-free background 0.041
# [9] = arabinose 10000000 nM, raw OD600 reference: median of DMSO wells 0.146, cell-free background 0.041
# [10] = arabinose induction (level): High, raw OD600 reference: median of DMSO wells 0.331, cell-free background 0.041
# [11] = arabinose induction (level): Low, raw OD600 reference: median of DMSO wells 0.417, cell-free background 0.041
# [12] = arabinose induction (level): High, raw OD600 reference: median of DMSO wells […], cell-free background 0.041
# [13] = arabinose induction (level): Low, raw OD600 reference: median of DMSO wells 0.227, cell-free background 0.041
# [14] = arabinose 100 nM, raw OD600 reference: median of DMSO wells 0.413, cell-free background 0.052
# [15] = arabinose 10000000 nM, raw OD600 reference: median of DMSO wells […], cell-free background 0.052
SMILES,growth [1],growth (E. coli TESEC Mtb Alr [2]; [5]),growth (E. coli TESEC Mtb Alr [2]; [6]),growth (E. coli TESEC Mtb Alr [2]; [7]),growth (E. coli TESEC Mtb Alr [2]; [8]),growth (E. coli TESEC Mtb Alr [2]; [9]),growth (E. coli TESEC Mtb Asd; [10]),growth (E. coli TESEC Mtb Asd; [11]),growth (E. coli TESEC Mtb DapB; [12]),growth (E. coli TESEC Mtb DapB; [13]),growth [3],growth (E. coli TESEC Mtb Alr [4]; [14]),growth (E. coli TESEC Mtb Alr [4]; [15])
CC=C(C)C(=O)OC1C(OC(C)=O)C2(CO)C(O)CC3(C)C(=CCC4C5(C)CCC(OC6OC(C(=O)O)C(OC7OC(CO)C(O)C(O)C7O)C(O)C6OC6OC(CO)C(O)C(O)C6O)C(C)(CO)C5CCC43C)C2CC1(C)C (stereo not drawn) [Beta-Escin],0.289 ± 0.0075,0.333 ± 0.0081,0.24 ± 0.0056,0.366 ± 0.011,0.151 ± 0.0075,0.226 ± 0.01,0.271 ± 0.026,0.342 ± 0.048,0.329 ± 0.018,0.323 ± 0.0085,0.438 ± 0.02,0.438 ± 0.018,0.392 ± 0.011
Cc1cn([C@H]2C=C[C@@H](CO)O2)c(=O)[nH]c1=O [Stavudine],0.163 ± 0.01,0.285 ± 0.023,0.158 ± 0.017,0.121 ± 0.0031,0.119 ± 0.0013,0.181 ± 0.0073,0.157 ± 0.013,0.158 ± 0.0091,0.192 ± 0.015,0.178 ± 0.0066,0.512 ± 0.037,0.417 ± 0.011,0.218 ± 0.012
"CCN(CC)CCOc1ccc(C(=C(Cl)c2ccccc2)c2ccccc2)cc1 [Clomiphene citrate (Z,E)]",0.0417 ± 0.00081,0.04167 ± 0.00032,0.04553 ± 0.00029,0.0433 ± 0.0019,0.0493 ± 0.00052,0.0428 ± 0.00085,0.0496 ± 0.0019,0.0482 ± 0.00099,0.04853 ± 0.00015,0.0475 ± 0.00049,0.0537 ± 0.00085,0.0696 ± 0.034,0.0856 ± 0.015
CC(C)Cn1cnc2c(N)nc3ccccc3c21 [Imiquimod],0.224 ± 0.017,0.282 ± 0.0092,0.282 ± 0.01,0.165 ± 0.012,0.178 ± 0.014,0.158 ± 0.01,0.209 ± 0.026,0.392 ± 0.024,0.21 ± 0.011,0.261 ± 0.045,0.574 ± 0.048,0.411 ± 0.0054,0.301 ± 0.015
COc1cc(C(=O)NC2CCCNC2)cc(OC)c1OC (stereo not drawn) [Troxipide],0.225 ± 0.0045,0.286 ± 0.012,0.255 ± 0.0049,0.205 ± 0.016,0.191 ± 0.02,0.134 ± 0.0027,0.353 ± 0.075,0.427 ± 0.057,0.19 ± 0.012,0.216 ± 0.0046,0.504 ± 0.1,0.402 ± 0.014,0.359 ± 0.038
CN(c1nccc(=O)[nH]1)C1CCN(c2nc3ccccc3n2Cc2ccc(F)cc2)CC1 [Mizolastine],0.18 ± 0.016,0.221 ± 0.011,0.172 ± 0.0085,0.215 ± 0.01,0.0813 ± 0.0018,0.1409 ± 0.0014,0.177 ± 0.0092,0.293 ± 0.036,0.2 ± 0.039,0.174 ± 0.012,0.426 ± 0.018,0.406 ± 0.0081,0.162 ± 0.026
OCCOCCN1CCN(C2=Nc3ccccc3Sc3ccccc32)CC1 [Quetiapine hemifumarate],0.158 ± 0.01,0.25 ± 0.0048,0.255 ± 0.0044,0.203 ± 0.026,0.121 ± 0.0057,0.151 ± 0.0081,0.162 ± 0.024,0.361 ± 0.016,0.174 ± 0.013,0.187 ± 0.021,0.486 ± 0.019,0.396 ± 0.0062,0.289 ± 0.0089
O=C(O)c1cn(-c2ccc(F)cc2)c2cc(N3CCNCC3)c(F)cc2c1=O [Sarafloxacin],0.0422 ± 0.00026,0.0454 ± 0.0031,0.0399 ± 0.0003,0.04133 ± 0.00015,0.0405 ± 0.0013,0.0412 ± 0.0021,0.0475 ± 0.0021,0.047 ± 0.0013,0.0494 ± 0.00055,0.0482 ± 0.00017,0.0534 ± 0.00044,0.0545 ± 0.00093,0.0532 ± 0.0002
CCCCOc1ccc(CC(=O)NO)cc1 [Bufexamac],0.204 ± 0.0088,0.247 ± 0.014,0.243 ± 0.0037,0.202 ± 0.025,0.118 ± 0.0015,0.0983 ± 0.0016,0.33 ± 0.0049,0.418 ± 0.034,0.18 ± 0.013,0.222 ± 0.088,0.437 ± 0.031,0.4 ± 0.018,0.284 ± 0.0052
CN(C)CCOC(C)(c1ccccc1)c1ccccn1 (stereo not drawn) [Doxylamine succinate],0.236 ± 0.0058,0.288 ± 0.016,0.249 ± 0.0028,0.19 ± 0.025,0.164 ± 0.0088,0.141 ± 0.0072,0.301 ± 0.028,0.374 ± 0.071,0.179 ± 0.019,0.206 ± 0.011,0.51 ± 0.06,0.41 ± 0.0066,0.353 ± 0.0099
Cc1cnc(C(=O)O)c[n+]1[O-] [Acipimox],0.244 ± 0.006,0.304 ± 0.025,0.247 ± 0.0063,0.218 ± 0.029,0.1751 ± 0.0015,0.1397 ± 0.00085,0.263 ± 0.085,0.282 ± 0.065,0.199 ± 0.013,0.217 ± 0.021,0.497 ± 0.06,0.41 ± 0.009,0.338 ± 0.021
CN1[C@@H]2CC[C@H]1C[C@@H](OC(c1ccccc1)c1ccccc1)C2 [Benztropine mesylate],0.1702 ± 0.0017,0.219 ± 0.0061,0.289 ± 0.037,0.165 ± 0.0036,0.133 ± 0.0073,0.166 ± 0.0023,0.137 ± 0.018,0.253 ± 0.076,0.166 ± 0.0063,0.201 ± 0.011,0.487 ± 0.029,0.4104 ± 0.0035,0.288 ± 0.0043
CCn1nc(C(=O)O)c(=O)c2cc3c(cc21)OCO3 [Cinoxacin],0.0813 ± 0.0028,0.0736 ± 0.006,0.0622 ± 0.0033,0.089 ± 0.0035,0.108 ± 0.0017,0.139 ± 0.0015,0.335 ± 0.024,0.244 ± 0.035,0.211 ± 0.013,0.212 ± 0.0088,0.0852 ± 0.0034,0.0933 ± 0.016,0.0712 ± 0.0049
Cc1cccc(Nc2ccncc2S(=O)(=O)NC(=O)NC(C)C)c1 [Torsemide],0.222 ± 0.005,0.29 ± 0.012,0.257 ± 0.019,0.168 ± 0.012,0.17 ± 0.0046,0.16 ± 0.0021,0.228 ± 0.029,0.353 ± 0.095,0.197 ± 0.021,0.26 ± 0.019,0.477 ± 0.021,0.403 ± 0.016,0.326 ± 0.025
CC1(C)O[C@@H]2C[C@H]3[C@@H]4CCC5=CC(=O)C=C[C@]5(C)[C@H]4[C@@H](O)C[C@]3(C)[C@]2(C(=O)CO)O1 [Desonide],0.185 ± 0.0048,0.252 ± 0.0091,0.254 ± 0.011,0.172 ± 0.014,0.15 ± 0.005,0.144 ± 0.0029,0.208 ± 0.0068,0.378 ± 0.065,0.181 ± 0.005,0.248 ± 0.034,0.496 ± 0.062,0.414 ± 0.011,0.302 ± 0.019
CC(CCc1ccc(O)cc1)NCCc1ccc(O)c(O)c1 (stereo not drawn) [Dobutamine hydrochloride],0.116 ± 0.0039,0.227 ± 0.021,0.174 ± 0.0051,0.198 ± 0.0044,0.116 ± 0.0039,0.115 ± 0.0067,0.176 ± 0.006,0.165 ± 0.029,0.19 ± 0.02,0.167 ± 0.02,0.539 ± 0.008,0.409 ± 0.0099,0.343 ± 0.018
